Screening results from PubChem.
HEK293 tox: cytotoxic compounds in HEK 293 cells. HEK 293 viability, ATP luminescence (CellTiter-Glo), 48-72 h. Potency, µM (highest dose often 115 µM), most hits filed as inhibitors. 94,000 tested, 6.6% active; also: nearly all actives have a fitted effect of over 60% in size
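250 HEK 293 cells/well; compound by pintool; incubated 48 or 72 hr at 37 degree Celsius; CellTiter-Glo added, 10 min RT, luminescence imaged.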
3T3 cytotox: kills NIH 3T3 cells. NIH 3T3 viability, CellTiter-Glo ATP luminescence, 48-72 h. Potency, µM (highest dose often 96.7 µM), hits mostly inhibitors. 94,000 tested, 4.3% active. AID 1345082; also: nearly all actives have a fitted effect of over 55% in size
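NIH 3T3 cells at 400 cells/well received 23 nL of compound by pintool and were incubated 48 or 72 h at 37 °C. Viability was read as ATP-coupled CellTiter-Glo luminescence.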
NPR1 antag: human Npr1 receptor antagonism; P16066; 76,000 tested, 1.6% active; HEK293 hNpr1 GloSensor cGMP, ANP-stimulated luminescence; Potency, µM (highest dose often 46.3 µM), hits mostly inhibitors; AID 1347048; calls by dose curve; also: nearly all actives have a fitted effect of over 60% in size
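HEK293 cells stably expressing human Npr1 and cGMP GloSensor pGS-40F, loaded 2 h with 2% GloSensor reagent, given compound 30 min at room temperature. Luminescence read before and 20 min after 0.1 nM hNppA.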
Luciferase inh: blocks purified firefly luciferase enzyme activity; purified P. pyralis luciferase, luminescence, biochemical; Potency, µM (titrated, usually from 115 µM), most hits filed as inhibitors; 76,000 tested, 2.5% active; also: nearly all actives have a fitted effect of over 65% in size
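FLuc 10nM, D-luciferin 10uM, ATP 10uM, Mg acetate 10mM, Tris acetate pH 7.5, Tween/BSA; cpd qHTS; enzyme added last; CCD luminescence.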
Large screens that a line does not name were inactive. Sampled rows, rich in hits. Any-hit rate of the full collection: about 11%. Unless noted, calls follow the shape of the dose curve; as a rule, active = well fitted curve in the direction sought with a large enough effect; inconclusive = small, poorly fitted or top-dose-only effect, or another doubt; inactive = no such curve, though single readings can be large; an effect the other way counts as inactive or inconclusive.

Cc1ccc(Cl)cc1NC(=O)N1CCC(n2cnnc2C2CC2)C1 (centres undefined)	HEK293 tox inconclusive
COc1ccc(CNC(=O)C2CCCN2Cc2ccc(-c3cncnc3)cc2)cc1 (centres undefined)	HEK293 tox inconclusive (no result: NPR1 antag, Luciferase inh)
OCc1cccc(-c2ccc3ncc(Nc4ccccc4Cl)n3n2)c1	HEK293 tox 89µM, 3T3 cytotox inconclusive, Luciferase inh 22µM
COc1ccccc1Nc1ccnc(N2CCC[C@H]2C(=O)NC(C)C)n1	none (no result: NPR1 antag, Luciferase inh)
CC1=C[C@@H](CN(C)CCO)[C@H](C(C)C)C[C@H]1Cc1nnc(-c2ccc(C)cc2)o1	HEK293 tox 89µM, 3T3 cytotox inconclusive
COc1ccccc1-n1c(=O)c(C(=O)N2CCN(C(=O)N(C)C)CC2)nc2cccnc21	none (no result: NPR1 antag, Luciferase inh)
CCCN(C)c1nccnc1OC1CCN(C(=O)C(C)C)C1 (centres undefined)	3T3 cytotox inconclusive, Luciferase inh 22µM
CCCCOC(=O)N1C[C@@H](CO)[C@@H]2Oc3c(C)cccc3[C@@H]21	HEK293 tox inconclusive, 3T3 cytotox 40µM (no result: NPR1 antag, Luciferase inh)
O=C1NCc2ccccc2CC12CCN(Cc1c[nH]c3ccccc13)C2 (centres undefined)	HEK293 tox inconclusive (no result: NPR1 antag, Luciferase inh)
CCOC(=O)C1CCN(C(=O)c2cc(-c3ccncc3)cn2Cc2ccccc2C)CC1	HEK293 tox inconclusive, 3T3 cytotox inconclusive
COc1ccc(OCC2CC3(CCCCC3)CN2S(=O)(=O)c2c(C)noc2C)cc1 (centres undefined)	HEK293 tox 28µM (no result: NPR1 antag, Luciferase inh)
CCO[C@H]1CN(Cc2ccccc2OCC(=O)N2CCC(C)CC2)C[C@@H]1O	none
O=C(Nc1ncc(-c2cccc(F)c2)c2c1OCC2)c1c[nH]c2ccccc12	HEK293 tox 50µM, 3T3 cytotox 40µM, Luciferase inh inconclusive
CC1=C[C@@H](CO)[C@H](C(C)C)C[C@H]1CC(=O)N1CCN(c2ccccn2)CC1	HEK293 tox 100µM, 3T3 cytotox inconclusive, Luciferase inh inconclusive
CC(C)N(Cc1cccc(N2CCN(C(=O)c3c(Cl)cccc3Cl)CC2)c1F)[S+](C)(=O)[O-]	HEK293 tox 79.4µM, 3T3 cytotox inconclusive (no result: NPR1 antag, Luciferase inh)
CCC(C)NC(=O)C1CCCN1c1nccc(Nc2ccccc2F)n1 (centres undefined)	HEK293 tox inconclusive (no result: NPR1 antag, Luciferase inh)
CC(C)c1noc(C2CCCN(Cc3cn(C(C)C)c4ccccc34)CCC(=O)NCC2)n1 (centres undefined)	HEK293 tox 40µM, 3T3 cytotox inconclusive
CC(=O)c1cccc(NC(=O)Cn2c(-c3ccc(F)cc3)nc(C)cc2=O)c1	HEK293 tox 44.7µM
Cc1cc(C)cc(NC(=O)N2c3ccccc3CC2c2noc(C3CCOCC3)n2)c1 (centres undefined)	Luciferase inh 40µM
O=C(c1cc(Cl)ccc1Cl)N1CCN(c2cc(-c3cccs3)[nH]n2)CC1	HEK293 tox 45µM, 3T3 cytotox inconclusive, NPR1 antag inconclusive
N#Cc1cccc(CN2CCC3(CC2)CC(Cc2nc(C4CC4)no2)CCO3)c1 (centres undefined)	HEK293 tox 45µM, 3T3 cytotox inconclusive
CCCNC(=O)CCC1CCN(c2cc(NCCC)ncn2)CC1	Luciferase inh inconclusive
CNC(=O)c1cc(C2CC2)nc2c1c(C1CCN(C(=O)c3ccccc3F)C1)nn2C (centres undefined)	none (no result: NPR1 antag, Luciferase inh)
O=C(NCc1cccs1)C1CCN(c2nccc(Nc3ccccc3Cl)n2)CC1	HEK293 tox 45µM, 3T3 cytotox inconclusive (no result: NPR1 antag, Luciferase inh)
CC(c1ccccc1)N1CCN(c2cccc(CN(C)[S+](C)(=O)[O-])c2F)CC1 (centres undefined)	HEK293 tox 79.4µM, 3T3 cytotox inconclusive (no result: NPR1 antag, Luciferase inh)
COc1ccc(-c2noc(-c3ccc(N4C[C@H]5CC[C@H]4C5)nc3)n2)cc1	HEK293 tox inconclusive, NPR1 antag inconclusive, Luciferase inh 25µM
COc1ccc(C2Cn3nnc(C(=O)N4CCC(C(=O)NCCC5=CCCCC5)CC4)c3CO2)cc1 (centres undefined)	none
Cc1cccc(C)c1CN1CC2(COCC1=O)CN(c1ccc(C(F)(F)F)cn1)C2	HEK293 tox inconclusive, 3T3 cytotox 89µM
CCOCCNC(=O)C1CCCN1Cc1cccc(-c2ccc(C)c(Cl)c2)c1 (centres undefined)	HEK293 tox inconclusive, 3T3 cytotox 14.1µM (no result: NPR1 antag, Luciferase inh)
COc1ccc(-c2cc3c(ccn3C)c(C(=O)NCc3cccnc3)n2)cc1	HEK293 tox 112µM, 3T3 cytotox inconclusive, Luciferase inh inconclusive
COc1ccc(C(=O)N2CCC(Oc3nccnc3N(C)C)C2)c(OC)c1 (centres undefined)	HEK293 tox inconclusive, Luciferase inh 20µM
CCOc1ccccc1NC(=O)c1cc2c(N3CCSCC3)nc(C)cn2n1	HEK293 tox 35.5µM, 3T3 cytotox inconclusive
Cn1cc(-c2cnc3[nH]cc(CC(=O)NCc4cccc(F)c4)c3c2)cn1	HEK293 tox inconclusive, 3T3 cytotox 25µM
c1cncc(CN2CCC(N3CC(OCC4CC4)C34CCCCC4)CC2)c1 (centres undefined)	3T3 cytotox inconclusive (no result: NPR1 antag, Luciferase inh)
CCCN1C(=O)Cc2ccccc2C1C(=O)N1CCN(c2ccccc2)CC1 (centres undefined)	HEK293 tox inconclusive
O=c1cc(-c2ccccn2)oc2c(-c3cn[nH]c3)nccc12	HEK293 tox inconclusive, 3T3 cytotox 11µM
O=C(NCCc1ccc(F)cc1)c1nc2cccnc2n(C2CC2)c1=O	none (no result: NPR1 antag, Luciferase inh)
O=C(c1cccc2cnccc12)N1CCCC2(C=Cc3ccccc3O2)CC1 (centres undefined)	HEK293 tox 45µM, 3T3 cytotox inconclusive
Cc1cc(=O)n(CC(=O)Nc2ccccc2C)c(-c2ccc(Cl)cc2)n1	HEK293 tox inconclusive, 3T3 cytotox 35.5µM
Cc1ccc(Nc2ccnc(N3CCC(C(=O)NCc4cccs4)CC3)n2)cc1	HEK293 tox 18µM, 3T3 cytotox 22µM (no result: NPR1 antag, Luciferase inh)
COCCOC1CCN(C(=O)c2ccc(Cc3c(C)noc3C)o2)CC1	none
Cc1cccc(C)c1-c1nnc2ccc(C(=O)NCC(C)C)cn12	none (no result: NPR1 antag, Luciferase inh)
Cc1cc(NC(=O)C2CCN(C(=O)c3ncn4c3COC(c3ccc(F)cc3)C4)CC2)ccc1F (centres undefined)	Luciferase inh 22µM
COCCN1C(=O)CCc2cc(NC(=O)c3ccccc3C)ccc21	none
COc1ccc(-c2cnc3[nH]cc(CC(=O)NCc4cnccn4)c3c2)cc1	HEK293 tox inconclusive, 3T3 cytotox 32µM, Luciferase inh inconclusive
CN(Cc1cccc(C(F)(F)F)c1)S(=O)(=O)c1cccs1	HEK293 tox 89µM, 3T3 cytotox inconclusive
Cc1ccc(-c2ccccc2CN2CCC(C(=O)NCC3CC3)CC2)cc1Cl	HEK293 tox 35µM, 3T3 cytotox inconclusive (no result: NPR1 antag, Luciferase inh)
Cc1ccc(-c2ccccc2CN2CCN(C(=O)N(C)C)CC2)cc1Cl	HEK293 tox 32µM, 3T3 cytotox inconclusive (no result: NPR1 antag, Luciferase inh)
CN1CCN(c2ccc(-c3cc4c(ccn4C)c(C(=O)NCC4CCOCC4)n3)cc2)CC1	HEK293 tox inconclusive, 3T3 cytotox 20µM, Luciferase inh 35.5µM
COc1ccc(C(=O)N[C@H]2CO[C@H]3[C@@H]2OC[C@@H]3n2cc(-c3ccccc3)nn2)cc1	HEK293 tox inconclusive, 3T3 cytotox inconclusive
CCOC(=O)C1CCN(C(=O)Cc2ccc(N(Cc3ccccc3)C(=O)c3ccco3)cc2)CC1	HEK293 tox 39.8µM, 3T3 cytotox inconclusive
CCn1ncc(N2CCCC(CC(=O)NC3CCN(C)CC3)C2)cc1=O (centres undefined)	none (no result: NPR1 antag, Luciferase inh)
